Drawing on PubChem BioAssay AID624396 (The Scripps Research Institute Molecular Screening Center, 2012), this text covers apoptosis for one compound.

Active and inactive are the calls of the source.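 Rule for the calls: active = over 15% of cells apoptotic at 25 µM, or half-maximal dose of 10 µM or lower; inactive = the rest.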

The test system of the experiment is MCL1 1780. The experiment is described as follows: apoptosis induction in cancer cell lines, late-stage follow-up, mechanism study for MCL1-BIM inhibitor project, imaging, DAPI staining, cell line panel, probe (AID 624396). As to conditions: DAPI nuclear morphology, at 25 µM, active compounds read high.

As for `CCN1CCN(C(c2ccc(C(F)(F)F)cc2)c2ccc3cccnc3c2O)CC1` (stereo unspecified), the apoptosis is 99% (active).
